Assay results as given in PubChem BioAssay (NCI).
Compounds without any hit were thinned out: in the full panel of roughly 79,000, 15% have a hit. A number with no mark means an inactive call. Calls of active or inactive are those of the source. Cut-off read from the data, not from the text of the source: active = growth inhibition above about 70%; inactive = the rest.

Key:
[1] = NCI Yeast Anticancer Drug Screen. Data for the rad50 strain (AID 155);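 note: 0% = growth of vehicle-only cultures of the same strain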; conditions: S. cerevisiae rad50 strain growth inhibition; at 50.0 µM; hits give high values
In short: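 Relative growth inhibition (compound vs vehicle) was measured in yeast with a defined repair-gene alteration.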

[2] = NCI Yeast Anticancer Drug Screen. Data for the mec2-1 strain (AID 157); conditions: S. cerevisiae mec2-1 strain, at 50.0 µM, hits give high values
In short: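 Strain: mec2-1 (DNA repair/cell cycle alteration). Compound exposure, then growth measured; inhibition expressed relative to vehicle.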

[3] = NCI Yeast Anticancer Drug Screen. Data for the sgs1 mgt1 strain (AID 161);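 note: 0% = growth of cultures given vehicle only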; conditions: S. cerevisiae sgs1 mgt1 strain, at 50.0 µM, hits give high values
In short: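 Genetically altered yeast, compound exposure, growth inhibition relative to vehicle.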

[4] = NCI Yeast Anticancer Drug Screen. Data for the cln2 rad14 strain (AID 165);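 note: 0% = growth equal to vehicle treated cultures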; conditions: S. cerevisiae cln2 rad14 strain, at 50.0 µM, hits give high values
In short: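 Compounds are applied to the cln2 rad14 yeast strain, and growth is then compared with that of vehicle-treated cultures to give inhibition.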

[5] = NCI Yeast Anticancer Drug Screen. Data for the bub3 strain (AID 167); conditions: S. cerevisiae bub3 mutant strain, at 50.0 µM, hits give high values
In short: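 Screening used yeast with an engineered genetic alteration affecting cell cycle control. Compound-exposed cultures were compared with vehicle cultures, and reduced growth was taken as inhibition.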

[6] = NCI Yeast Anticancer Drug Screen. Data for the mlh1 rad18 strain (AID 175); conditions: S. cerevisiae mlh1 rad18 strain growth inhibition; at 50.0 µM; hits give high values
In short: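 Read-out is yeast growth inhibition, calculated against vehicle-only controls. The compound was applied to a strain engineered with DNA damage repair alterations.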

SMILES: CCCCCCCCCCCCCCCCC(CCCCCCCCCCCCCCCC)c1ccccc1
- growth inhibition [1]: 35.2%
- growth inhibition [2]: -0.65%
- growth inhibition [3]: 13.4%
- growth inhibition [4]: -18.1%
- growth inhibition [5]: 4.05%
- growth inhibition [6]: 18.6%

SMILES: CC1C(=NO)C(C)C(c2ccccc2)N(N=O)C1c1ccccc1 (stereo unspecified)
- growth inhibition [1]: -12.6%
- growth inhibition [2]: -20.5%
- growth inhibition [3]: -6.1%
- growth inhibition [4]: 3.25%
- growth inhibition [5]: 0.45%
- growth inhibition [6]: 26.4%

SMILES: Cc1ccccc1N=Cc1ccccc1[N+](=O)[O-]
- growth inhibition [1]: 17.1%
- growth inhibition [2]: 9.65%
- growth inhibition [3]: -1.1%
- growth inhibition [4]: -22.2%
- growth inhibition [5]: -0.6%
- growth inhibition [6]: 8.1%

SMILES: CCC(c1ccc(Cl)cc1)N(CC)c1ccccn1 (stereo unspecified)
- growth inhibition [1]: 7%
- growth inhibition [2]: -0.4%
- growth inhibition [3]: 16.6%
- growth inhibition [4]: -52.4%
- growth inhibition [5]: 3.5%
- growth inhibition [6]: -30.2%

SMILES: Nc1ccccc1S(=O)O
- growth inhibition [1]: -4%
- growth inhibition [2]: 8.55%
- growth inhibition [3]: 14.9%
- growth inhibition [4]: 7.7%
- growth inhibition [5]: -25.9%
- growth inhibition [6]: 13.1%

SMILES: O=c1/c(=C\c2ccccc2Cl)sc2n1CCN=2
- growth inhibition [1]: 22.2%
- growth inhibition [2]: 5.8%
- growth inhibition [3]: 4.9%
- growth inhibition [4]: 15.4%
- growth inhibition [5]: 11.3%
- growth inhibition [6]: 24.9%

SMILES: COc1cc(OC)c(NC2=CC(c3ccc(Cl)cc3)OC2=O)cc1Cl (stereo unspecified)
- growth inhibition [1]: 27.3%
- growth inhibition [2]: 1.85%
- growth inhibition [3]: 12.8%
- growth inhibition [4]: -3.6%
- growth inhibition [5]: 1.4%
- growth inhibition [6]: 17.8%

SMILES: [N-]=[N+]=Nc1ccccc1Oc1ccccc1
- growth inhibition [1]: 9.85%
- growth inhibition [2]: -18.1%
- growth inhibition [3]: 5.15%
- growth inhibition [4]: 17.7%
- growth inhibition [5]: -16.6%
- growth inhibition [6]: 10.5%

SMILES: O=C(Nc1ccc(Cl)cc1)Nc1nnc(-c2ccc(F)cc2)o1
- growth inhibition [1]: 5.5%
- growth inhibition [2]: 9.25%
- growth inhibition [3]: 7.75%
- growth inhibition [4]: -70.3%
- growth inhibition [5]: -25%
- growth inhibition [6]: 17.4%

SMILES: CCCCC(O)(CC)CC
- growth inhibition [1]: 3.3%
- growth inhibition [2]: -23.9%
- growth inhibition [3]: -3.6%
- growth inhibition [4]: 5.5%
- growth inhibition [5]: -16.4%
- growth inhibition [6]: 15.2%

SMILES: COc1ccc(C2S/C(=C\c3cccc(OC)c3)C(=O)N2NC(=O)Cc2ccccc2)cc1 (stereo unspecified)
- growth inhibition [1]: -12.8%
- growth inhibition [2]: -27.1%
- growth inhibition [3]: -2.75%
- growth inhibition [4]: -37.5%
- growth inhibition [5]: -19.4%
- growth inhibition [6]: -10.8%

SMILES: COc1ccc(C(=O)C2CC(=O)NC2=O)cc1 (stereo unspecified)
- growth inhibition [1]: -11.6%
- growth inhibition [2]: -5.95%
- growth inhibition [3]: -1.8%
- growth inhibition [4]: -38.5%
- growth inhibition [5]: -0.7%
- growth inhibition [6]: -0.4%

SMILES: CC1(C)OC2OC(C3CC3)C(OCc3ccccc3)C2O1 (stereo unspecified)
- growth inhibition [1]: -4.35%
- growth inhibition [2]: -1.05%
- growth inhibition [3]: -7.55%
- growth inhibition [4]: -16%
- growth inhibition [5]: -10.7%
- growth inhibition [6]: -6.5%

SMILES: Cc1ccc(NC(=S)SCc2ccc(Cl)c(Cl)c2)cc1Br
- growth inhibition [1]: 29.3%
- growth inhibition [2]: -6.45%
- growth inhibition [3]: 10.2%
- growth inhibition [4]: 15%
- growth inhibition [5]: 0.3%
- growth inhibition [6]: 13.8%

SMILES: NC1=NN(c2ccccc2)C(=O)C1/C(=N\NC(=O)c1cc2ccccc2cc1O)C(=O)Nc1ccc(Cl)cc1 (stereo unspecified)
- growth inhibition [1]: 40.5%
- growth inhibition [2]: 21.9%
- growth inhibition [3]: -7.4%
- growth inhibition [4]: 24.8%
- growth inhibition [5]: 22.8%
- growth inhibition [6]: 49.5%

SMILES: c1ccc(-c2cn3c(nc4ccccc43)c(-c3ccccc3)n2)cc1
- growth inhibition [1]: -44.6%
- growth inhibition [2]: -7.15%
- growth inhibition [3]: -29.1%
- growth inhibition [4]: -1.15%
- growth inhibition [5]: -4.3%
- growth inhibition [6]: -41.9%

SMILES: CCOC(=O)CCC(NC(=O)c1ccc(Nc2nc3cc(C(F)(F)F)ccc3nc2-c2ccccc2)cc1)C(=O)OCC (stereo unspecified)
- growth inhibition [1]: 12.9%
- growth inhibition [2]: 2.7%
- growth inhibition [3]: 12.1%
- growth inhibition [4]: 3.9%
- growth inhibition [5]: -5.35%
- growth inhibition [6]: -37.1%

SMILES: Cc1cc(C)c(NS(=O)(=O)c2ccc(Cl)cc2)cc1C
- growth inhibition [1]: 94.5% (active)
- growth inhibition [2]: 85.8% (active)
- growth inhibition [3]: 92.2% (active)
- growth inhibition [4]: 70%
- growth inhibition [5]: 87.6% (active)
- growth inhibition [6]: 90.5% (active)

SMILES: O=C1OC(c2ccccc2)=N/C1=C/N1CCCC1C(=O)O (stereo unspecified)
- growth inhibition [1]: -1%
- growth inhibition [2]: 5.6%
- growth inhibition [3]: 15.9%
- growth inhibition [4]: 10.1%
- growth inhibition [5]: -4.4%
- growth inhibition [6]: -6.3%

SMILES: O=C1c2cc3c(cc2C(=O)c2[nH]c(=O)ccc21)CCCC3
- growth inhibition [1]: 11.5%
- growth inhibition [2]: 25.9%
- growth inhibition [3]: 16%
- growth inhibition [4]: 0.85%
- growth inhibition [5]: 33.4%
- growth inhibition [6]: 35.6%

SMILES: COC(=O)C(CC1=C(O)Nc2ccccc2N1)/C(=N/NC(N)=O)C(=O)Nc1ccccc1C (stereo unspecified)
- growth inhibition [1]: 11.4%
- growth inhibition [2]: 9%
- growth inhibition [3]: 13.6%
- growth inhibition [4]: -17.6%
- growth inhibition [5]: -5.5%
- growth inhibition [6]: -46.4%

SMILES: OCc1cn(C(c2ccccc2)(c2ccccc2)c2ccccc2)cn1
- growth inhibition [1]: -113%
- growth inhibition [2]: -58.3%
- growth inhibition [3]: -22.5%
- growth inhibition [4]: -0.85%
- growth inhibition [5]: -1%
- growth inhibition [6]: -30.6%

SMILES: C(=C\c1ccccc1)/C=N/N=C/C=C/c1ccccc1
- growth inhibition [1]: -5.5%
- growth inhibition [2]: -30.1%
- growth inhibition [3]: -10.9%
- growth inhibition [4]: -37%
- growth inhibition [5]: 4.45%
- growth inhibition [6]: -4%

SMILES: CCCCCCCCCCCCCCCCCCCC/C=C/C1CC(=O)OC1=O (stereo unspecified)
- growth inhibition [1]: -4.8%
- growth inhibition [2]: -6%
- growth inhibition [3]: 16.9%
- growth inhibition [4]: 26.8%
- growth inhibition [5]: 16.9%
- growth inhibition [6]: 7.1%

SMILES: O=[N+]([O-])C(CO)(CO)c1ccccc1
- growth inhibition [1]: 25.3%
- growth inhibition [2]: 2.4%
- growth inhibition [3]: 6%
- growth inhibition [4]: 18.8%
- growth inhibition [5]: 3.55%
- growth inhibition [6]: 15.7%

SMILES: CCOC(=O)c1c(SC(=O)c2ccc(OC)cc2)n(-c2ccccc2)c(=S)n(-c2ccccc2)c1=O
- growth inhibition [1]: 16.2%
- growth inhibition [2]: 0.75%
- growth inhibition [3]: 3.75%
- growth inhibition [4]: 8.55%
- growth inhibition [5]: 16.8%
- growth inhibition [6]: 12.8%

SMILES: COc1cccc(C2OC(N)=C(O)C2=O)c1 (stereo unspecified)
- growth inhibition [1]: -10.8%
- growth inhibition [2]: 1.9%
- growth inhibition [3]: 3.6%
- growth inhibition [4]: -11.2%
- growth inhibition [5]: 2.45%
- growth inhibition [6]: 22.2%

SMILES: CCCCCSC1CCCC1
- growth inhibition [1]: 35%
- growth inhibition [2]: -10%
- growth inhibition [3]: 7.65%
- growth inhibition [4]: -2.2%
- growth inhibition [5]: 9.5%
- growth inhibition [6]: 28.7%

SMILES: COC(=O)c1c(-c2ccccc2)cn(C)c1C
- growth inhibition [1]: 16.9%
- growth inhibition [2]: 9.95%
- growth inhibition [3]: 12.8%
- growth inhibition [4]: 5.75%
- growth inhibition [5]: 6.6%
- growth inhibition [6]: -6.4%

SMILES: CC(=O)N1C(NN(C)C)CCN1c1ccccc1 (stereo unspecified)
- growth inhibition [1]: 36%
- growth inhibition [2]: -28.9%
- growth inhibition [3]: 13.6%
- growth inhibition [4]: -4.75%
- growth inhibition [5]: -22.5%
- growth inhibition [6]: 2.95%

SMILES: CS(=O)(=O)NCC1OC(n2cnc3c(N)ncnc32)C(O)C1O (stereo unspecified)
- growth inhibition [1]: 12.2%
- growth inhibition [2]: -9.3%
- growth inhibition [3]: 19%
- growth inhibition [4]: -5.95%
- growth inhibition [5]: 30.5%
- growth inhibition [6]: 1.8%

SMILES: Cc1nc2ccccc2c(=O)n1NC(=O)c1ccccc1O
- growth inhibition [1]: -7.45%
- growth inhibition [2]: -53.6%
- growth inhibition [3]: -7.6%
- growth inhibition [4]: 11.5%
- growth inhibition [5]: -4.1%
- growth inhibition [6]: 17.1%

SMILES: COc1ccc(CCN(C)C(c2ccccc2)c2ccccc2)cc1OC
- growth inhibition [1]: -2.8%
- growth inhibition [2]: -6.65%
- growth inhibition [3]: 10.9%
- growth inhibition [4]: 3.75%
- growth inhibition [5]: 4.75%
- growth inhibition [6]: 3.3%

SMILES: Clc1cc(Cl)c(Cl)c(Cl)c1Cl
- growth inhibition [1]: -4.1%
- growth inhibition [2]: -9.95%
- growth inhibition [3]: -0.15%
- growth inhibition [4]: 12.8%
- growth inhibition [5]: -2.7%
- growth inhibition [6]: 13.9%

SMILES: COC(=O)C(CC(=O)[C@H]1CC[C@H]2[C@@H]3CC=C4C[C@@H](OC(C)=O)CC[C@]4(C)[C@H]3CC[C@]12C)OC (stereo partly specified)
- growth inhibition [1]: 11.8%
- growth inhibition [2]: 8.6%
- growth inhibition [3]: 15.2%
- growth inhibition [4]: 2.45%
- growth inhibition [5]: -22.4%
- growth inhibition [6]: 9%

SMILES: CCCCCC(C#N)CCC(C)=O (stereo unspecified)
- growth inhibition [1]: -6.7%
- growth inhibition [2]: -9.15%
- growth inhibition [3]: -9.3%
- growth inhibition [4]: -6.2%
- growth inhibition [5]: -0.95%
- growth inhibition [6]: -10%

SMILES: CC(=O)NNc1nc(C)c(C(=O)/C=C/c2ccccc2Cl)s1
- growth inhibition [1]: 37.5%
- growth inhibition [2]: 16.1%
- growth inhibition [3]: 17.4%
- growth inhibition [4]: 19.4%
- growth inhibition [5]: 23.1%
- growth inhibition [6]: 43.5%

SMILES: Cc1nn(-c2nc(-c3ccc(Br)cc3)cs2)c(C)c1C
- growth inhibition [1]: 12.9%
- growth inhibition [2]: -4.9%
- growth inhibition [3]: -9.95%
- growth inhibition [4]: 9.6%
- growth inhibition [5]: 5.65%
- growth inhibition [6]: 3.45%

SMILES: O=c1cc(-c2ccc3c(c2)OCO3)oc2ccccc12
- growth inhibition [1]: 20.4%
- growth inhibition [2]: 1.8%
- growth inhibition [3]: 6%
- growth inhibition [4]: -2.35%
- growth inhibition [5]: -5.25%
- growth inhibition [6]: -3.8%

SMILES: C=C1CC/C=C(\C)CCC2C1CC2(C)C (stereo unspecified)
- growth inhibition [1]: -5.1%
- growth inhibition [2]: -17.1%
- growth inhibition [3]: 1.9%
- growth inhibition [4]: 12.2%
- growth inhibition [5]: 21.1%
- growth inhibition [6]: 10.9%

SMILES: CCOc1cc2c(cc1O)/C(=N\O)C[C@@H]1[C@@H]2CC[C@]2(C)[C@@H](O)CC[C@@H]12
- growth inhibition [1]: 31.6%
- growth inhibition [2]: 13%
- growth inhibition [3]: 57.2%
- growth inhibition [4]: 20.6%
- growth inhibition [5]: 24.2%
- growth inhibition [6]: -9.15%
